# Measured values as given in PMC5540273 (PLoS ONE, 2017).
# Read-outs that look alike come from different tables or passages of the source.
# Tests used:
# GRK3 = system: T1, GRK3; details: concentration: 1 μM, replicates: in singlicate; n = 1
# T1 construct: gene ADRBK2
# GRK4 = details: concentration: 1 μM, replicates: in singlicate; n = 1
# GRK7 = details: concentration: 1 μM, replicates: in singlicate; n = 1
# GSK3A = details: concentration: 1 μM, replicates: in singlicate; n = 1
# GSK3B = details: n = 1
# HASPIN = system: T2, HASPIN; details: concentration: 1 μM, replicates: in singlicate; n = 1
# T2 construct: gene GSG2
# HCK = details: concentration: 1 μM, replicates: in singlicate; n = 1
# HIPK1 = details: concentration: 1 μM, replicates: in singlicate; n = 1
# HIPK2 = details: concentration: 1 μM, replicates: in singlicate; n = 1
# HIPK3 = details: concentration: 1 μM, replicates: in singlicate; n = 1
# HIPK4 = details: concentration: 1 μM, replicates: in singlicate; n = 1
# HPK1 = details: concentration: 1 μM, replicates: in singlicate; n = 1
# HUNK = details: concentration: 1 μM, replicates: in singlicate; n = 1
# ICK = details: concentration: 1 μM, replicates: in singlicate; n = 1
# IGF1R = details: concentration: 1 μM, replicates: in singlicate; n = 1
# IKK-alpha = system: T3, IKK-alpha; details: concentration: 1 μM, replicates: in singlicate; n = 1
# T3 construct: gene CHUK
# IKK-beta = system: T4, IKK-beta; details: concentration: 1 μM, replicates: in singlicate; n = 1
# T4 construct: gene IKBKB
# IKK-epsilon = system: T5, IKK-epsilon; details: concentration: 1 μM, replicates: in singlicate; n = 1
# T5 construct: gene IKBKE
# INSRR = details: concentration: 1 μM, replicates: in singlicate; n = 1
# INSR = details: concentration: 1 μM, replicates: in singlicate; n = 1
# [1] = concentration: 1 μM, replicates: in singlicate
# 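Also: KINOMEscan kinase panel screen.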
smiles,measurement,setting,value
CSc1ccc(-c2nc3n(c2-c2ccncc2)CCC3)cc1 [SKF-105561],%Inh,GRK3,28%
same,%Inh,GRK4,5%
same,%Inh,GRK7,0%
same,%Inh,GSK3A,0%
same,%Inh,GSK3B; [1],20%
same,%Inh,HASPIN,35%
same,%Inh,HCK,7%
same,%Inh,HIPK1,0%
same,%Inh,HIPK2,0%
same,%Inh,HIPK3,6%
same,%Inh,HIPK4,2%
same,%Inh,HPK1,0%
same,%Inh,HUNK,21%
same,%Inh,ICK,18%
same,%Inh,IGF1R,0%
same,%Inh,IKK-alpha,5%
same,%Inh,IKK-beta,6%
same,%Inh,IKK-epsilon,12%
same,%Inh,INSRR,0%
same,%Inh,INSR,5%
Cc1ccc(-c2nc(Nc3ccncc3)c3ccccc3n2)s1 [GSK189015],%Inh,GRK3,0%
same,%Inh,GRK4,13%
same,%Inh,GRK7,0%
same,%Inh,GSK3A,18%
same,%Inh,GSK3B; [1],28%
same,%Inh,HASPIN,54%
same,%Inh,HCK,10%
same,%Inh,HIPK1,0%
same,%Inh,HIPK2,0%
same,%Inh,HIPK3,41%
same,%Inh,HIPK4,27%
same,%Inh,HPK1,41%
same,%Inh,HUNK,0%
same,%Inh,ICK,19%
same,%Inh,IGF1R,18%
same,%Inh,IKK-alpha,2%
same,%Inh,IKK-beta,20%
same,%Inh,IKK-epsilon,0%
same,%Inh,INSRR,22%
same,%Inh,INSR,9%
CS(=O)(=O)CCNCc1nc(-c2ccc3ncnc(Nc4ccc(OCc5ccccc5)c(Cl)c4)c3c2)cs1.Cl [GW582764],%Inh,GRK3,99.4%
same,%Inh,GRK4,4%
same,%Inh,GRK7,0%
same,%Inh,GSK3A,20%
same,%Inh,GSK3B; [1],3%
same,%Inh,HASPIN,32%
same,%Inh,HCK,0%
same,%Inh,HIPK1,0%
same,%Inh,HIPK2,0%
same,%Inh,HIPK3,0%
same,%Inh,HIPK4,0%
same,%Inh,HPK1,44%
same,%Inh,HUNK,5%
same,%Inh,ICK,0%
same,%Inh,IGF1R,4%
same,%Inh,IKK-alpha,28%
same,%Inh,IKK-beta,5%
same,%Inh,IKK-epsilon,0%
same,%Inh,INSRR,0%
same,%Inh,INSR,0%
COc1ccc(CSc2nnc(-c3ccc4c(c3)CCO4)o2)cc1,%Inh,GRK3,3%
same,%Inh,GRK4,1%
same,%Inh,GRK7,0%
same,%Inh,GSK3A,75%
same,%Inh,GSK3B; 1 µM,0%
same,%Inh,HASPIN,42%
same,%Inh,HCK,0%
same,%Inh,HIPK1,9%
same,%Inh,HIPK2,0%
same,%Inh,HIPK3,0%
same,%Inh,HIPK4,0%
same,%Inh,HPK1,0%
same,%Inh,HUNK,0%
same,%Inh,ICK,0%
same,%Inh,IGF1R,0%
same,%Inh,IKK-alpha,0%
same,%Inh,IKK-beta,0%
same,%Inh,IKK-epsilon,0%
same,%Inh,INSRR,0%
same,%Inh,INSR,0%
Cc1ccc(NC(=O)Nc2ccc(Cl)c(C(F)(F)F)c2)cc1-c1ccc(C(=O)Nc2ccncc2)cc1 [GSK1398470],%Inh,GRK3,0%
same,%Inh,GRK4,10%
same,%Inh,GRK7,0%
same,%Inh,GSK3A,21%
same,%Inh,GSK3B; [1],10%
same,%Inh,HASPIN,10%
same,%Inh,HCK,0%
same,%Inh,HIPK1,0%
same,%Inh,HIPK2,0%
same,%Inh,HIPK3,0%
same,%Inh,HIPK4,8%
same,%Inh,HPK1,56%
same,%Inh,HUNK,9%
same,%Inh,ICK,4%
same,%Inh,IGF1R,26%
same,%Inh,IKK-alpha,0%
same,%Inh,IKK-beta,0%
same,%Inh,IKK-epsilon,29%
same,%Inh,INSRR,5%
same,%Inh,INSR,23%
Fc1ccc(-c2nc[nH]c2-c2ccncc2)cc1 [SB-217360],%Inh,GRK3,11%
same,%Inh,GRK4,19%
same,%Inh,GRK7,0%
same,%Inh,GSK3A,0%
same,%Inh,GSK3B; [1],13%
same,%Inh,HASPIN,57%
same,%Inh,HCK,20%
same,%Inh,HIPK1,34%
same,%Inh,HIPK2,10%
same,%Inh,HIPK3,7%
same,%Inh,HIPK4,0%
same,%Inh,HPK1,0%
same,%Inh,HUNK,55%
same,%Inh,ICK,0%
same,%Inh,IGF1R,3%
same,%Inh,IKK-alpha,9%
same,%Inh,IKK-beta,0%
same,%Inh,IKK-epsilon,0%
same,%Inh,INSRR,0%
same,%Inh,INSR,24%
Cc1c(Cn2c(C)c(C)n3c(=O)cc(N4CCOCC4)nc23)cccc1C(F)(F)F [GSK2328680],%Inh,GRK3,0%
same,%Inh,GRK4,0%
same,%Inh,GRK7,0%
same,%Inh,GSK3A,13%
same,%Inh,GSK3B; [1],11%
same,%Inh,HASPIN,0%
same,%Inh,HCK,0%
same,%Inh,HIPK1,0%
same,%Inh,HIPK2,0%
same,%Inh,HIPK3,13%
same,%Inh,HIPK4,0%
same,%Inh,HPK1,33%
same,%Inh,HUNK,0%
same,%Inh,ICK,0%
same,%Inh,IGF1R,0%
same,%Inh,IKK-alpha,7%
same,%Inh,IKK-beta,0%
same,%Inh,IKK-epsilon,0%
same,%Inh,INSRR,52%
same,%Inh,INSR,0%
COC(=O)c1cccc(NC(=O)NC2CCN(c3ccnc(Nc4ccc(OC)cc4)n3)C2)c1 (centres unmarked) [GSK1379746],%Inh,GRK3,43%
same,%Inh,GRK4,0%
same,%Inh,GRK7,0%
same,%Inh,GSK3A,0%
same,%Inh,GSK3B; [1],12%
same,%Inh,HASPIN,0%
same,%Inh,HCK,0%
same,%Inh,HIPK1,0%
same,%Inh,HIPK2,0%
same,%Inh,HIPK3,0%
same,%Inh,HIPK4,0%
same,%Inh,HPK1,41%
same,%Inh,HUNK,0%
same,%Inh,ICK,12%
same,%Inh,IGF1R,1%
same,%Inh,IKK-alpha,44%
same,%Inh,IKK-beta,18%
same,%Inh,IKK-epsilon,29%
same,%Inh,INSRR,0%
same,%Inh,INSR,0%
Cn1cncc1C(=O)NC1CCN(c2ccnc(Nc3ccc(F)cc3)n2)C1 (centres unmarked) [GSK1379717],%Inh,GRK3,0%
same,%Inh,GRK4,0%
same,%Inh,GRK7,0%
same,%Inh,GSK3A,12%
same,%Inh,GSK3B; [1],8%
same,%Inh,HASPIN,0%
same,%Inh,HCK,0%
same,%Inh,HIPK1,0%
same,%Inh,HIPK2,0%
same,%Inh,HIPK3,3%
same,%Inh,HIPK4,0%
same,%Inh,HPK1,68%
same,%Inh,HUNK,0%
same,%Inh,ICK,31%
same,%Inh,IGF1R,0%
same,%Inh,IKK-alpha,25%
same,%Inh,IKK-beta,17%
same,%Inh,IKK-epsilon,33%
same,%Inh,INSRR,0%
same,%Inh,INSR,10%
CC(C)c1cc(-c2ccc3c(N)n[nH]c3c2)nc(N)n1 [GSK2250882],%Inh,GRK3,0%
same,%Inh,GRK4,10%
same,%Inh,GRK7,0%
same,%Inh,GSK3A,0%
same,%Inh,GSK3B; [1],0%
same,%Inh,HASPIN,83%
same,%Inh,HCK,0%
same,%Inh,HIPK1,15%
same,%Inh,HIPK2,0%
same,%Inh,HIPK3,9%
same,%Inh,HIPK4,30%
same,%Inh,HPK1,45%
same,%Inh,HUNK,0%
same,%Inh,ICK,0%
same,%Inh,IGF1R,6%
same,%Inh,IKK-alpha,0%
same,%Inh,IKK-beta,4%
same,%Inh,IKK-epsilon,10%
same,%Inh,INSRR,0%
same,%Inh,INSR,4%
